PubChem BioAssay AID1117283 (Broad Institute, 2014)
Entries with a potency or affinity are not part of this list. The source made the active and inactive calls.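 The calls were made as follows: active = fluorescent signal decreased by at least 40%; inconclusive = no clear call, values can overlap the other calls; inactive = the rest, including activity opposite to the expected direction.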

Test: inhibition of fibronectin matrix deposition – AH1F cells, Alexa488-fibronectin fluorescence, cherry-pick, set 2, dose response (AID 1117283);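 also: AH1F fibroblasts given Alexa488-labelled fibronectin at 24 nM final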
Conditions: AH1F fibroblasts, overnight; series mostly up to 35 µM; activity change, negative = inhibition: at the top concentration

Structure (SMILES)	activity change, negative = inhibition
O=C(NCc1ccccc1)c1ccc(-c2cn[nH]c2)c2ccoc12	2.33% (inactive)
COCC(=O)Nc1ccc2c(c1)C(=O)N(C)[C@H]1CC[C@H](CC(=O)NCc3ccccc3Cl)O[C@H]1CO2	-9.35% (inactive)
CCc1ccc(NC(=O)CSc2nnc(-c3ccco3)o2)cc1	-4.56% (inactive)
CC(=O)Nc1cccc(-c2ccnc3c2CC(C)(C(=O)Nc2cccc(C(F)(F)F)c2)O3)c1 (configuration not stated)	-5.01% (inactive)
C[C@@H]1CN([C@@H](C)CO)C(=O)c2cc(NC(=O)CCCN(C)C)ccc2O[C@@H]1CN(C)Cc1ccc(-c2ccccc2)cc1	-1.8% (inactive)
O=C(C[C@@H]1C[C@@H]2c3cc(NC(=O)c4ccc5c(c4)OCO5)ccc3O[C@@H]2[C@@H](CO)O1)NCc1ccc(Oc2ccccc2)cc1	3.19% (inactive)
O=C(c1cccnc1)N1C[C@H]2[C@@H](c3ccccc31)[C@H](CO)N2CC1CCCC1	8.16% (inactive)
CN1c2ccc(-c3ccccc3)cc2[C@@H]2[C@@H](CCN2C(=O)CN2CCOCC2)[C@H]1CO	3.99% [at 30 µM] (inactive)
COC(=O)C[C@H]1CC[C@H]2[C@@H](COc3ccc(NC(=O)Cc4cccs4)cc3C(=O)N2C)O1	-7.74% (inactive)
CC(C)C(=O)Nc1ccc2c(c1)C(=O)N(C)[C@@H]1CC[C@H](CC(=O)O)O[C@@H]1CO2	7.63% (inactive)
C[C@@H]1CN([C@H](C)CO)C(=O)c2cc(-c3ccccc3)cnc2O[C@H]1CN(C)Cc1ccccc1	5.66% (inactive)
CO[C@H]1CN(C)C(=O)c2ccc(NC(=O)c3ccc(-c4ccccc4)cc3)cc2OC[C@@H](C)NC[C@@H]1C	-7.14% (inactive)
CC(C)(C)[S@](=O)N1Cc2cc(C(=O)NCc3ccccc3F)nc(-c3cccc(-c4cncnc4)c3)c2[C@@H]1CCO	7.09% (inactive)
CN1c2ccc(-c3ccccc3)cc2[C@H]2[C@H](CCN2C(=O)CN2CCOCC2)[C@H]1CO	-7.43% (inactive)
COC(=O)C[C@H]1CC[C@H]2[C@H](COc3ccc(NC(=O)Cc4cccs4)cc3C(=O)N2C)O1	-7.38% (inactive)
CO[C@@H]1CN(C)C(=O)c2cc(NC(=O)Nc3cc(Cl)cc(Cl)c3)ccc2OC[C@H](C)NC[C@H]1C	25.1% (inactive)
COCC(=O)Nc1ccc2c(c1)C(=O)N(C)[C@@H]1CC[C@H](CC(=O)NCc3ccccc3Cl)O[C@H]1CO2	-3.95% (inactive)
O=S(=O)(c1cccc(F)c1)N1CC[C@@H]2[C@H]1c1cc(-c3cccc(F)c3)ccc1N[C@@H]2CO	-11.1% (inactive)
CO[C@H]1CN(C)C(=O)c2cc(NC(=O)Nc3ccc(C(F)(F)F)cc3)ccc2OC[C@H](C)NC[C@H]1C	-0.807% (inactive)

Structure (SMILES)	activity change, negative = inhibition
N#Cc1ccc(-c2ccc3c(c2)[C@@H]2[C@@H](CCN2S(=O)(=O)c2cccc(F)c2)[C@@H](CO)N3)cc1	2.96% (inactive)
Fc1cnc(N2CCN(c3ccccc3)CC2)nc1N1CCN(c2ccccc2)CC1	4.07% (inactive)
Cc1cccc(NC(=O)c2ccc(S(=O)(=O)N3CCCCC3)cc2)n1	-4.63% (inactive)
COc1ccc(-c2oc3ncnc(NCCCN4CCOCC4)c3c2-c2ccc(OC)cc2)cc1	-3.3% (inactive)
C[C@@H]1CN([C@@H](C)CO)C(=O)c2cc(-c3ccccc3)cnc2O[C@H]1CN(C)Cc1ccccc1	6.85% (inactive)
C[C@H]1CN([C@@H](C)CO)C(=O)c2cc(NC(=O)C3CCCCC3)ccc2O[C@H]1CN(C)Cc1ccc(-c2ccccc2)cc1	12.3% (inactive)
Cc1cccc(NC(=O)Nc2ccc(S(=O)(=O)Nc3onc(C)c3C)cc2)c1	-5.54% (inactive)
CN(C)C(=O)c1ccc(-c2ccc3c(c2)[C@@H]2[C@@H](CCN2C(=O)c2ccc(F)cc2)[C@@H](CO)N3C)cc1	-0.065% (inactive)
COc1ccc(-c2csc(CCn3nc(C)cc3C)n2)cc1OC	-4.81% (inactive)
CC(C)Cc1nnc(NC(=O)CSc2nc(N)cc(=O)[nH]2)s1	4.83% (inactive)
COc1ccc(C)cc1N(CC(=O)Nc1cccc(N(C)S(C)(=O)=O)c1)S(C)(=O)=O	-1.69% (inactive)
COc1ccc(Cl)cc1NC(=O)CSc1nc(Nc2ccccc2)nc(N2CCOCC2)n1	27.7% (inactive)
CCS(=O)(=O)c1ncc(Cl)c(C(=O)Nc2ccc(S(=O)(=O)N3CCC(C)CC3)cc2)n1	-6.19% (inactive)
Cc1ccc(CS(=O)Cc2ccc(C(=O)NC3CCCC(C)C3C)o2)cc1 (configuration not stated)	-3.83% (inactive)
O=C(c1cccnc1)N1C[C@@H]2[C@H](c3ccccc31)[C@@H](CO)N2CC1CCCC1	-3.72% (inactive)
CO[C@H]1CN(C)C(=O)c2ccc(NC(=O)c3ccc(-c4ccccc4)cc3)cc2OC[C@H](C)NC[C@@H]1C	40.8% (inactive)
Nc1nc(-c2cc3c(cc2Cl)OCCO3)cs1	11.5% (inactive)
COc1ccc(CN(C2CCCC2)S(=O)(=O)c2ccc(-n3cnnn3)cc2)cc1OC	1.74% (inactive)
